Measured values: PubChem BioAssay AID1851 (National Center for Advancing Translational Sciences (NCATS), 2009)
Values joined by “and” are separate entries in the source; they are usually repeats but may differ in a detail not shown here. Identical values can stand only once. Among all 16,000 compounds or so, about 5,800 (36%) were called active. Inconclusive results (about 23%) are left out. The call rests on the fitted dose curve; in most records, active means well fitted curve in the direction sought with a large enough effect; inconclusive means small, poorly fitted or top-dose-only effect, or effect the other way; inactive means no such curve, though single readings can be large or run the other way. The list shows a part of the results. Where a structure was tested more than once in an assay, its records may differ in their call.

molecular target: Cytochrome P450 2C19 (Homo sapiens) (UniProt P33261); assay: Cytochrome panel assay with activity outcomes; conditions: recombinant CYP, pro-luciferin dealkylation, luminescence, p450-cyp2c19; series mostly up to 57.1 µM; activity, negative = inhibition: at the top concentration
On the % scale 0 is the no-effect control and ±100 the full control effect.

Cytochrome P450 2C19 (Homo sapiens), sequence (P33261 whole entry, looked up): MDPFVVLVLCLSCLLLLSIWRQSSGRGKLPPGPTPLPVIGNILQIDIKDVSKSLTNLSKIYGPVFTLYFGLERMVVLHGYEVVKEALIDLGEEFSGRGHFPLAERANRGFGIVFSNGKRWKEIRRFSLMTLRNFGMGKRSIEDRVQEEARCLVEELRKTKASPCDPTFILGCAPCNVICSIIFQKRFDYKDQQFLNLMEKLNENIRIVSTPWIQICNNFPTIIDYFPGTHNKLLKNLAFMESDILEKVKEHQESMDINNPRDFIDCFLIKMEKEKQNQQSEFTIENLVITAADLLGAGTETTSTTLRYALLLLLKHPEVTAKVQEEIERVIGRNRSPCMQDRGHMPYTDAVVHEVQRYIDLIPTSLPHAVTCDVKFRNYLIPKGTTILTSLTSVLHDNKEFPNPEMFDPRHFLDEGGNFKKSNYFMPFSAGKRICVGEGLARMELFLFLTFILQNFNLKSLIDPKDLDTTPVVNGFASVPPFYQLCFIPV

| SMILES | activity, negative = inhibition | AC50 |
| --- | --- | --- |
| CN(C1CCCCC1)S(=O)(=O)c1ccc(NC(=S)NC(=O)c2cccs2)cc1 | – | 3.55 µM (active) |
| CCCN(CCC)CCNC(=O)C1CCCN(S(=O)(=O)c2ccc3c(c2)oc(=O)n3C)C1 (stereo not drawn) | 22.6% (inactive) | – |
| COCCCN=CC1=C(O)CC(C)(C)CC1=O | -18.8% (inactive) | – |
| FC(F)(F)c1ccc(N2CCOCC2)c(Nc2nc3ccccc3n3cnnc23)c1 | – | 3.55 µM (active) |
| COC(=O)[C@@H]1[C@@H]2C[C@H]3c4[nH]c5ccccc5c4CCN3C[C@@H]2CC[C@@H]1OS(=O)(=O)O | -2.78% [at 11.4 µM] (inactive) | – |
| Cc1cc(NC(=O)C2CCCCC2)nc2c1c(=O)oc1ccccc12 | – | 8.91 µM (active) |
| CC(C)OC(=O)c1cccc(C(=O)Oc2ccc(Br)cc2)n1 | -3.45% (inactive) | – |
| CCCC(=O)N1c2ccccc2C(N(C(C)=O)c2ccccc2)CC1C (stereo not drawn) | – | 15.8 µM (active) |
| Cc1oc(-c2ccccc2Cl)nc1CSCC(=O)NC1CC1 | – | 14.1 µM (active) |
| C[C@H](O/N=C1/[C@H]2O[C@@H]2[C@@H](O)[C@H]2[C@H]1CCn1c(=O)n(-c3ccccc3)c(=O)n12)c1cn([C@H](CO)Cc2ccccc2)nn1 | 20% [at 11.4 µM] (inactive) and 36.7% [at 11.4 µM] (inactive) | – |
| C=CCSc1nc(C)cc(/C=C\c2ccccc2)c1C#N | – | 5.62 µM (active) |
| CCOC(=O)C1=C(C)NC2(O)c3ccccc3C(=O)C12O (stereo not drawn) | -23.4% (inactive) | – |
| CC(=O)OC[C@@H]1O[C@@H](O/N=C2/C[C@@H](O)[C@@H](O)[C@@H]3[C@@H]4C(=O)N(c5cccc(Oc6ccccc6)c5)C(=O)[C@H]4CC[C@@H]23)[C@H](OC(C)=O)[C@H](OC(C)=O)[C@@H]1OC(C)=O | -22% [at 11.4 µM] (inactive) | – |
| Cc1cccc(CNc2cc(-c3ccc(N(C)C)cc3)ncn2)c1 | – | 3.16 µM (active) |
| Clc1ccccc1-c1nccc(NCCN2CCOCC2)n1 | – | 5.01 µM (active) |
| COc1cc(C(=O)Oc2ccccc2/C=N/NC(=O)c2ccc(C)cc2)cc(OC)c1OC | – | 0.398 µM (active) |
| COC(=O)[C@@]1(Cc2ccccc2)[C@H]2c3cc(C(=O)N(C)C)n(Cc4ccsc4Br)c3C[C@H]2CN1C(=O)c1ccccc1 | – | 2 µM (active) |
| O=C(Oc1ccccc1)N1CCC[C@@]2(CCN(c3ccccn3)C2)C1 | – | 5.01 µM (active) |
| O=C(c1ccc(Cl)cc1)N1CCN(C(=O)c2ccco2)CC1 | -25.8% (inactive) | – |
| CNC(=O)C(=O)NCCc1ccc(Cl)cc1 | – | 1.12 µM (active) |
| CCOc1c2ccc(C(=O)NCc3ccc4c(c3)OCO4)cc2nn1CC | – | 31.6 µM (active) |
| Cc1ccc(-n2c3c(c(=O)[nH]c2=O)C(NS(=O)(=O)c2ccc(C)cc2)(C(F)(F)F)C(=O)N3)cc1 (stereo not drawn) | -17.4% (inactive) | – |
| CN(C)CCSCCO | 28.5% [at 11.4 µM] (inactive) | – |
| O=C1c2ccccc2-c2ccc(N(Cc3ccc(Br)cc3)Cc3ccc(Br)cc3)cc21 | -10.9% [at 11.4 µM] (inactive) | – |
| COCCNC(=O)c1cn(Cc2c(F)cccc2Cl)nn1 | – | 14.1 µM (active) |

| SMILES | activity, negative = inhibition | AC50 |
| --- | --- | --- |
| O=C(CN(CC1CCCO1)C(=O)CNS(=O)(=O)c1ccc(Cl)cc1)NCCc1ccccc1 (stereo not drawn) | – | 31.6 µM (active) |
| CN(C)CCN(Cc1ccc(Cl)cc1)c1ccccn1 | – | 6.31 µM (active) |
| CCC/C=C(\CCC)C(NC(=O)Cc1ccccc1)c1ccc(C(=O)OC)cc1 (stereo not drawn) | – | 2.51 µM (active) |
| O=C(N/N=C/c1ccc(Br)s1)c1ccccc1[N+](=O)[O-] | – | 12.6 µM (active) |
| CC(=O)Oc1ccc(C(c2ccc(OC(C)=O)cc2)c2ccccn2)cc1 | -19.5% [at 25.6 µM] (inactive) | – |
| Cc1oc(-c2cccs2)[n+]([O-])c1C | 14.9% (inactive) | – |
| N=c1n(-c2ccccc2)c(O)cc(=O)n1-c1ccccc1 | -21.2% (inactive) | – |
| O=C(O)CCCc1ccc2ccccc2c1 | 0.826% [at 11.4 µM] (inactive) | – |
| Cn1cccc1C(=O)N1CCC2(CCCN(c3ccc(-c4ccccc4)cc3)C2)CC1 | -39.1% (inactive) | – |
| O=C(CCNC(=O)Cn1ccc2ccccc2c1=O)NCCCN1CCN(c2ccc(F)cc2)CC1 | -10.9% (inactive) | – |
| Cc1ccc(C)c(-n2c(Cc3cc(=O)[nH]c(=O)[nH]3)nnc2SCC(=O)NCC2CCCO2)c1 (stereo not drawn) | -5.1% (inactive) | – |
| Cc1ccccc1NC1=C(C(=O)c2ccccc2)N(C)S(=O)(=O)c2ccccc21 | – | 8.91 µM (active) |
| COc1ccc(CNC(=O)C(c2ccc(C)cc2)N(Cc2cccs2)C(=O)c2ccc3c(c2)OCCO3)cc1 (stereo not drawn) | – | 2.82 µM (active) |
| Cc1noc(C)c1C(=O)N1CCC2(CCN(Cc3cc(C(F)(F)F)cc(C(F)(F)F)c3)CC2)CC1 | -3.13% (inactive) | – |
| CCCCSCc1nc2nc(Cl)c(Cl)nc2[nH]1 | – | 2 µM (active) |
| CCn1c2ccccc2c2cc(N=C3SC(CC(=O)Nc4ccccc4OC)C(=O)N3C)ccc21 (stereo not drawn) | – | 1.41 µM (active) |
| COc1ccc(Br)cc1/C=C/C(=O)Nc1c(C)cccc1C | – | 4.47 µM (active) |
| O=c1c(-c2cc(F)cc(F)c2)nc2cnc(N3CCOCC3)nc2n1-c1ccccc1 | -8.88% (inactive) | – |
| COc1ccccc1-c1cc(NCc2cccc(C)c2)ncn1 | – | 3.98 µM (active) |
| CC(CO)Nc1nc(SCc2ccccc2)nc2sc3c(c12)CCC3 (stereo not drawn) | – | 3.16 µM (active) |
| Cc1ccc(OCc2ccc(C(=O)Nc3nccs3)o2)cc1C | – | 2.51 µM (active) |
| COc1ccc(NC(=S)Nc2ncccc2C)c(OC)c1 | – | 3.55 µM (active) |
| CCOc1ccc(-c2nnn(CC(=O)Nc3cc(OC)ccc3OC)n2)cc1OCC | – | 5.62 µM (active) |
| COc1ccc(Oc2ncc3nc(C)c(=O)n(C)c3n2)cc1 | -36% (inactive) | – |
| CC(C)(C)OC(=O)[C@H]([C@@H]1N[C@@H](C(=O)O)C(C)(C)S1)N1C(=O)c2ccccc2C1=O | 36.7% [at 11.4 µM] (inactive) | – |

| SMILES | activity, negative = inhibition | AC50 |
| --- | --- | --- |
| Cn1c(C(=O)N2COCC2(C)C)cc2c(=O)n3ccccc3nc21 | -15.8% (inactive) | – |
| CCN(C(=O)CSc1nc2cc(C(=O)OC)ccc2c(=O)n1Cc1ccco1)c1cccc(C)c1 | – | 1.41 µM (active) |
| COc1ccc(CNc2ccnc(-c3ccc4c(c3)OCO4)n2)c(OC)c1 | – | 2.51 µM (active) |
| O=C(/C=C/c1cccc(Cl)c1)Nc1ccncc1 | – | 0.0708 µM (active) |
| Cc1c(C(=O)N2CCCCCC2)nnn1-c1nonc1N | – | 7.94 µM (active) |
| Cc1cccc(CNc2nc(-c3ccoc3)nc3ccccc23)c1 | – | 7.94 µM (active) |
| CCOc1[nH]n(-c2ccccc2)c(=O)c1C=Nc1ccc(Cl)cc1 | – | 8.91 µM (active) |
| Cn1c(=O)c2[nH]c(CCS)nc2n(C)c1=O | -13.4% [at 11.4 µM] (inactive) | – |
| Cc1noc(C)c1C(=O)N1CCC2(CC1)CN(c1ncccn1)C2 | -18.2% (inactive) | – |
| CC(=O)N1CCC2(CCCN(C(=O)Nc3cccc(F)c3)C2)CC1 | -27.7% (inactive) | – |
| Cc1cc(NCc2ccccn2)ccc1Br | – | 2.82 µM (active) |
| CNCCC=C1c2ccccc2C=Cc2ccccc21 | 19.1% [at 25.6 µM] (inactive) | – |
| CNC(=O)c1ccc(-c2sc3nc(N4CCOCC4)c4c(c3c2N)CC(C)(C)OC4)o1 | – | 11.2 µM (active) |
| Cn1c(=O)n2n(c1=O)[C@H]1[C@H](O)[C@H]3O[C@@H]3/C(=N/OC[C@@H](O)COCc3ccco3)[C@@H]1CC2 | -21.1% [at 11.4 µM] (inactive) | – |
| Cc1ccc(C2CC(C(F)(F)F)n3nc(C(=O)NCCN4CCOCC4)cc3N2)cc1 (stereo not drawn) | -29.1% (inactive) | – |
| O=C(CCNS(=O)(=O)c1ccc2c(c1)CCC(=O)N2)NCc1ccc2c(c1)OCO2 | -25% (inactive) | – |
| CN1CCN(c2ncc3nc(-c4ccc(Cl)cc4)c(=O)n(Cc4ccc(F)cc4)c3n2)CC1 | -25.5% (inactive) | – |
| Cc1ccc(C(=O)COC(=O)c2ccccc2N2C(=O)C3C4CCC(C4)C3C2=O)cc1C (stereo not drawn) | – | 14.1 µM (active) |
| O=C(O)c1cc(C(=O)O)nc(C(=O)O)c1 | 3.49% [at 11.4 µM] (inactive) | – |
| O=C(NNc1nc2ccccc2s1)C1CC1 | – | 15.8 µM (active) |
| c1ccc(-n2ncc3c2ncn2cnnc32)cc1 | -25.1% (inactive) | – |
| Cc1cc(C)n(CCCNCC(O)c2ccccc2)n1 (stereo not drawn) | -21.8% (inactive) | – |
| Cc1nc(C(=O)Nc2cccc(Cl)c2Cl)nn1-c1cc(OC(C)C)c(Cl)cc1Cl | – | 7.08 µM (active) |
| CC(C)NC(=O)N1CCCC2(CCN(S(=O)(=O)c3ccccc3)CC2)C1 | -25% (inactive) | – |
| Cc1nnc(-c2cccc(Br)c2)c2cn(-c3ccccc3Cl)nc12 | – | 1.78 µM (active) |

| SMILES | activity, negative = inhibition | AC50 |
| --- | --- | --- |
| Cn1cccc1C(=O)N1CCC2(CCN(C(=O)Nc3ccccc3)CC2)CC1 | -13.8% (inactive) | – |
| Cc1[nH]nc(N2CCCCCC2)c1[N+](=O)[O-] | – | 6.31 µM (active) |
| CN(C(=O)c1c(O)c2ccccc2n(C)c1=O)c1ccccc1 | -26.4% (inactive) | – |
| O=C(O)c1nn(-c2ccccc2)nc1-c1nn(-c2ccccc2)nc1C(=O)O | -16% (inactive) | – |
| Cc1ccc(NC(=S)NC2CCCC2)cc1 | – | 3.55 µM (active) |
| C[N+](C)(C)CCCSc1nc2ccccc2[nH]1 | 32.5% [at 11.4 µM] (inactive) | – |
| CC(C)CN1CC2(CCN(C(=O)c3cccc(F)c3)CC2)C1 | 19.3% (inactive) | – |
| CSC(=N)N | – | inactive and 631 nM (active) |
| O=C(CSc1nnnn1C1CCCC1)Nc1ccc(F)cc1 | – | 2 µM (active) |
| C#CCOCCCC(=O)O | 22.8% [at 11.4 µM] (inactive) | – |
| COc1ccc2[nH]cc(CCNc3ncnc4ccc(-c5ccoc5)cc34)c2c1 | – | 7.94 µM (active) |
| O=S(=O)(c1ccccc1)N1CCC2(CCCN(c3cccc(-c4ccccc4)c3)C2)CC1 | -6.1% (inactive) | – |
| COc1ccc(C(C(=O)NC2CCCC2)N(C(=O)c2snc(-c3ccc(F)cc3)c2N)c2ccc(F)cc2)cc1 (stereo not drawn) | -24.1% (inactive) | – |
| Cc1ccc(-n2nnnc2SCC(=O)NNC(=O)c2ccco2)c(C)c1 | -28.9% (inactive) | – |
| Cc1nc2ccccn2c1C(=O)N/N=C/c1ccccc1[N+](=O)[O-] | -3.18% (inactive) | – |
| COc1ccc2c(c1)-c1c(sn(-c3ccc(OC)c(OC)c3)c1=S)C(C)(C)N2 | – | 6.31 µM (active) |
| O=C(Nc1ccccc1)N1CCCC2(CCNCC2)C1 | 8.07% (inactive) | – |
| CC(=O)Nc1ccc2c(c1)C(=Nc1ccc(C(=O)O)cc1)c1ccccc1-2 | 24.2% [at 11.4 µM] (inactive) | – |
| Cc1ccn2cc(CSc3ccccc3N)nc2c1 | – | 2.51 µM (active) |
| NCCNS(=O)(=O)c1ccc(N)cc1 | -4.78% [at 11.4 µM] (inactive) | – |
| N#C/C(=C\c1ccc(O)c(O)c1)C(=O)NCCCc1ccccc1 | – | 10 µM (active) |
| CCN(CC)C[C@@H](O)c1ccc2ccc3ccccc3c2c1 | -3.19% [at 11.4 µM] (inactive) | – |
| COc1ccc(C(C(=O)NC2CCCCC2)N(C(=O)Cc2c[nH]c3ccccc23)c2ccc(NC(C)=O)cc2)cc1OC (stereo not drawn) | – | 10 µM (active) |
